Sampled rows, rich in hits. Any-hit rate of the full collection: about 21%.
Sm TGR block: blocks Schistosoma mansoni thioredoxin glutathione reductase; Q962Y6; purified TGR, DTNB reduction, TNB absorbance 405 nm; Potency, µM (highest dose often 114 µM), without a hit: at the top dose activity change, negative = inhibition, most hits filed as inhibitors; 360,000 compounds, 3% hits; note: potency is the fitted concentration of half-maximal effect; % is set by controls: 0 for no effect and ±100 for the full control effect; nearly all actives have a fitted effect of over 60% in size
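Kinetic colorimetric format: TGR-catalysed, NADPH-driven DTNB reduction monitored via TNB absorbance. Enzyme dispensed at 20 nM; compound exposure 15 min at room temperature before reaction start.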
Pf growth 48h: P. falciparum growth inhibition at 48 hours (one generation); Potency, µM (highest dose often 28.7 µM), for inactives: at the top dose activity change, negative = inhibition, actives largely listed as inhibitors; P. falciparum luciferase growth in erythrocytes, 48 h; 310,000 compounds, 5.9% hits; AID 504832; note: potency is the fitted concentration of half-maximal effect; % is set by controls: 0 for no effect and ±100 for the full control effect
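Firefly luciferase activity from engineered P. falciparum reports growth; inhibitors lower the luminescent signal. Cultures contained 2% hematocrit erythrocytes at 0.1% final parasitemia.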
Shiga toxin inh: blocks Shiga toxin action in Vero cells; 290,000 compounds, 9.2% hits; inhibition, % at 38.7 µM; AID 2315; Vero cells, Shiga toxin protein synthesis inhibition reporter; in the data active = inhibition mostly above about 28%, no sharp cut-off; inactive = mostly below about 43%; note: 0% is about no effect
CHX counter: counter-screen for Shiga toxin inhibitors: cycloheximide protein synthesis inhibition; cell reporter, cycloheximide protein synthesis inhibition counterscreen; max response, %; 300,000 compounds, 12% hits; AID 2314; in the data active = max response mostly above about 13%, no sharp cut-off; inactive = mostly below about 14%; note: read at 38.3 µM for the half of the compounds with a filed dose; 0% is about no effect
Pf growth 96h: P. falciparum growth inhibition at 96 hours. P. falciparum luciferase reporter growth, 96 h. Potency, µM (series often up to 28.7 µM), inactives show top-dose activity change, negative = inhibition, hits mostly inhibitors. 320,000 compounds, 6.9% hits. AID 504834; note: potency is the fitted concentration of half-maximal effect; % is set by controls: 0 for no effect and ±100 for the full control effect
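Delayed-death screen, second-generation endpoint: infected erythrocytes, 2% hematocrit, 0.05% parasitemia final; 96 hours at 37 C, 5% CO2; luciferase detection reagent; luminescence decrease equals reduced growth.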
NS1 inh: blocks influenza NS1 protein function | Potency, µM (doses to about 46.1 µM), without a hit: at the top dose activity, positive = more growth | 270,000 compounds, 0.4% hits; calls by dose curve; note: potency is the fitted concentration of half-maximal effect; actives are rising curves; nearly all actives have a fitted effect of over 50% in size
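S. cerevisiae expressing influenza A NS1, grown in glucose, washed, then diluted 1:100 into pH 6.0 -URA galactose medium with 23 nl compound. Growth recovery read as OD600; NS1-free strain serves as control.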
Numbers without * were called inactive; u = inconclusive; x = no result shown. Unless noted, calls come from the whole dose curve; as a rule, active = well fitted curve in the direction sought with a large enough effect; inconclusive = small, poorly fitted or top-dose-only effect, or another doubt; inactive = no such curve, though single readings can be large; an effect the other way counts as inactive or inconclusive.

SMILES | Sm TGR block | Pf growth 48h | Shiga toxin inh | CHX counter | Pf growth 96h | NS1 inh
CCOC(=O)c1c(C)nc2sc3c(=O)n(-c4ccc(C(C)=O)cc4)cnc3c2c1-c1ccc(Cl)cc1 | -0.1% | x | -18.3 | -7.2 | 3.7µM* | -2.3%
Cc1ccc(NC(=O)/C(=C/c2cccs2)NC(=O)c2ccco2)c(C)c1 | -9.3% | -19.7% | 3.6 | 5.8 | u | 0.2%
CSc1nnc(-c2cnccn2)n1CCCN1CCCC1=O | 2.8% | 0.0% | 2.7 | -3.6 | 7.38µM* | -7.0%
CCS(=O)(=O)N1CCc2cc(C(=O)Nc3cc([N+](=O)[O-])ccc3C)ccc21 | -11.0% | x | x | x | x | x
Cn1nc(-c2ccccc2)nc1-c1ccccc1 | -0.6% | 88.8% | x | x | 224.9% | x
COc1ccc(-c2csc3ncnc(N4CCN(c5ccccc5OC)CC4)c23)cc1 | 12.2% | 5.86µM* | -10.5 | 0.8 | u | -23.9%
Cc1cccn2c(=O)c3cc(C(=O)NCCC4=CCCCC4)n(C)c3nc12 | -5.1% | u | -5.0 | 8.2 | u | 3.6%
Cc1cc(=O)c(C(=O)O)nn1-c1ccccc1F | 0.3% | 29.2% | -7.4 | -2.5 | 0.0% | 3.9%
Cc1ccc(N2CCN(C(=O)c3cc(S(=O)(=O)N4CCCCC4)c[nH]3)CC2)c(C)c1 | 6.7% | x | x | x | x | x
COc1ccccc1NS(=O)(=O)c1c(C(=O)N2CCCC2)c(C)n(C)c1C | -8.0% | 8.1% | -5.7 | -2.0 | 4.9% | 5.3%
O=S(=O)(c1ccc2c(c1)C(O)c1ccccc1CC2)C(F)(F)F (stereo not given) | -8.2% | 7.38µM* | x | x | 3.29µM* | x
Cc1ccc(C)c(CSc2nnc3[nH]c(=O)cc(C)n23)c1 | 6.9% | x | x | x | x | x
Cc1ccc2cc3cc(C(=O)NCCCN4CCc5ccccc5C4)oc3nc2c1 | -3.9% | 8.28µM* | 35.3 | 29.9* | x | -15.5%
CC1CCN(S(=O)(=O)c2ccc(NC(=O)C3CSC4(C)CCC(=O)N34)cc2)CC1 (stereo not given) | -6.0% | -18.8% | x | x | u | x
O=C(NCc1ccc(F)cc1)c1ccc2c(O)c(S(=O)(=O)c3ccccc3)c(=O)[nH]c2c1 | -2.8% | x | x | x | x | x
CCOC(=O)c1c(S(=O)(=O)N2CCC(C(=O)Nc3ccccc3OC)CC2)c(C)n(CC)c1C | -0.5% | x | x | x | x | x
CC(C)Cn1c(=O)c(-[n+]2ccccc2)c([O-])c2ccccc21 | -7.1% | -4.3% | -8.4 | 8.7 | 13.1µM* | x
CN(C)c1ccc(/C=N/NC(=O)c2ccccc2Cl)cc1 | -7.0% | 87.3% | 9.7 | 34.9* | -3.9% | -39.1%
COc1ccc(-n2ncc(C(=O)N3CCN(C(=O)c4ccco4)CC3)c2C2CCN(C(=O)OC(C)(C)C)CC2)cc1 | 3.7% | x | x | x | x | x
O=C(Cn1c(C(F)(F)F)nc2ccccc21)c1ccc(Br)cc1 | -7.7% | -21.2% | -18.1 | -5.1 | u | 14.8%
CCC1=Nc2ccccc2NC2=C1C(=O)CCC2 | -8.6% | -8.7% | 77.3* | 29.8* | -16.9% | -4.0%
Cc1ccc2c(c1)N(C(=O)N1CCC(C(=O)NCc3ccco3)CC1)CC(C)O2 (stereo not given) | 3.4% | x | x | x | x | x
O=C(NCCc1ccccc1F)C1CCC(=O)N(CCCN2CCCC2=O)C1 (stereo not given) | 1.9% | 9.7% | -1.2 | 1.6 | u | 6.0%
COCCN(C(=O)Cc1cccs1)C(C(=O)NCc1ccc(OC)cc1)c1ccc(OC)cc1 (stereo not given) | -3.6% | 13.1µM* | 10.0 | -2.0 | u | -5.6%
CCN(CC)S(=O)(=O)c1cccc(C(=O)N[C@H](C(=O)OCC(=O)Nc2ccccc2)C(C)C)c1 | 1.6% | 22.9% | 15.9 | 14.7* | x | -8.4%
CCOc1ccc(NC(=O)c2ccc3c(=O)n4nc(Nc5ccccc5C)sc4nc3c2)cc1 | 5.5% | x | x | x | x | x
COc1ccc(OC)c(-c2cc(C(=O)Nc3cnn(Cc4ccc(Cl)cc4Cl)c3)no2)c1 | 7.6% | x | x | x | x | x

High-throughput results as filed in PubChem.
